The supplement of paper PMC10849652
Targets with a hit are over-represented here; the source holds about 8,800 in all. About 0.5% of all pairs of compound and target were hits.

What was measured:
Assay in all cases: log2 fold change, soluble protein after heating vs DMSO (PISA); higher = thermal stabilisation; K562 lysate, 10 uM; active = over 0.2 and 3.5 SD of the protein, either way, in both replicates (recomputed)
erlotinib = compound: C#Cc1cccc(Nc2ncnc3cc(OCCOC)c(OCCOC)cc23)c1 [erlotinib]
Procedure, shortened: (§1)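 Dounce homogenisation of K562 pellets in PBS pH 7.4 with 1 mM MgCl2 produced a crude extract, used at 1 mg/mL protein. Exposure to 10 μM compound lasted 30 min, and aliquots were then heated for 3 min across 48°C-58°C, pooled and brought to 0.5% NP-40 at 4°C. The supernatant after 21,000xg for 90 min was quantified by TMTpro 16plex LC-MS/MS with channel sums equalised. Duplicate values are given as log-two fold change in thermal stability relative to solvent controls.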

[1] = compound: C/C(=N\NC(=O)C1=CC(=CC=C1)S(=O)(=O)N2CCOCC2)/C3=C(C=CC(=C3)Cl)O
Procedure, shortened: as §1

[2] = compound: C1=CC(=CC=C1C2=NC3=C(N2)C=C(C=C3)C(=O)N)OC4=CC=C(C=C4)Cl
Procedure, shortened: as §1

[3] = compound: C1=CC2=C(C=CC(=C2)/C=C\3/C(=O)NC(=NCC4=CC=CS4)S3)N=C1
Procedure, shortened: as §1

[4] = compound: C1=CC2=NC=CN=C2C=C1/C=C/3\C(=O)NC(=O)S3
Procedure, shortened: as §1

[5] = compound: C1=CC=C(C=C1)C2=NC(=C(N2)C3=CC=NC=C3)C4=CC(=C(C=C4)Cl)O
Procedure, shortened: as §1

[6] = compound: C1=CC=C2C(=C1)C3=NNC4=CC=CC(=C43)C2=O
Procedure, shortened: as §1

[7] = compound: C1CCN(C1)C(=O)NC2=CC=CC(=C2)NC3=NC=C(C(=N3)NCCC4=CN=CN4)Br
Procedure, shortened: as §1

[8] = compound: C1CN(CCC1(CC2=CC=C(C=C2)Cl)N)C3=NC=NC4=C3C=CN4
Procedure, shortened: as §1

IRAK-1-4 Inhibitor I = compound: C1COCCN1CCN2C3=CC=CC=C3N=C2NC(=O)C4=CC(=CC=C4)[N+](=O)[O-] [IRAK-1-4 Inhibitor I]
Procedure, shortened: as §1

Measured: log2 fold change

INTS8 (UniProt Q75QN2)
inactive: erlotinib -0.002 | [1] 0.043 | [2] -0.051 | [3] 0.02 | [4] -0.048 | [5] 0.037 | [6] -0.004 | [7] 0.066 | [8] -0.035 | IRAK-1-4 Inhibitor I 0.015

HDAC3 (UniProt O15379)
Sequence of UniProt O15379 (O15379 whole entry, looked up): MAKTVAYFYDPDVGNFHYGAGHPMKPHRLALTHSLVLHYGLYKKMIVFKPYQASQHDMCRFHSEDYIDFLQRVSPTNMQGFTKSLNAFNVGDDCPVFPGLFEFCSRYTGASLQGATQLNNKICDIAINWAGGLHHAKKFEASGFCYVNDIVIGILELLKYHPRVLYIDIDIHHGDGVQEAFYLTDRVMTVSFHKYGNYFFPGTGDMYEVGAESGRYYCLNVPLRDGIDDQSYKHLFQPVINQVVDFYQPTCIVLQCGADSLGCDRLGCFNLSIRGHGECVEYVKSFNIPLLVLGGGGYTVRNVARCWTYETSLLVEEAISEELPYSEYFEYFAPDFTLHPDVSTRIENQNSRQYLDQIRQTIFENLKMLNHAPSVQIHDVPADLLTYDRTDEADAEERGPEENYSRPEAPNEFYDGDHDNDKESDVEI
inactive: erlotinib 0.061 | [1] -0.035 | [2] 0.056 | [3] -0.008 | [4] -0.001 | [5] 0.01 | [6] 0.019 | [7] -0.017 | [8] 0.029 | IRAK-1-4 Inhibitor I 0.028

HK2 (UniProt P52789)
inactive: erlotinib 0.013 | [1] 0.007 | [2] -0.045 | [3] 0.019 | [4] -0.01 | [5] 0.026 | [6] -0.027 | [7] -0.016 | [8] 0.004 | IRAK-1-4 Inhibitor I -0.002

ISOC2 (UniProt Q96AB3)
Sequence of UniProt Q96AB3 (Q96AB3 whole entry, looked up): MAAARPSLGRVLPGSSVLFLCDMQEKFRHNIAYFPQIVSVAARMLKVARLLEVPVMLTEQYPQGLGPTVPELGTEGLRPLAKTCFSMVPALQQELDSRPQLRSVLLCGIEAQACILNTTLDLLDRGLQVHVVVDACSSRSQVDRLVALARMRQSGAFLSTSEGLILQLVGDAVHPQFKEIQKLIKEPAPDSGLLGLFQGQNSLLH
inactive: erlotinib -0.018 | [1] 0.003 | [2] 0.001 | [3] -0.035 | [4] -0.006 | [5] -0.072 | [6] 0.003 | [7] -0.007 | [8] -0.001 | IRAK-1-4 Inhibitor I 0.053

ILKAP (UniProt Q9H0C8)
Sequence of UniProt Q9H0C8 (Q9H0C8 whole entry, looked up): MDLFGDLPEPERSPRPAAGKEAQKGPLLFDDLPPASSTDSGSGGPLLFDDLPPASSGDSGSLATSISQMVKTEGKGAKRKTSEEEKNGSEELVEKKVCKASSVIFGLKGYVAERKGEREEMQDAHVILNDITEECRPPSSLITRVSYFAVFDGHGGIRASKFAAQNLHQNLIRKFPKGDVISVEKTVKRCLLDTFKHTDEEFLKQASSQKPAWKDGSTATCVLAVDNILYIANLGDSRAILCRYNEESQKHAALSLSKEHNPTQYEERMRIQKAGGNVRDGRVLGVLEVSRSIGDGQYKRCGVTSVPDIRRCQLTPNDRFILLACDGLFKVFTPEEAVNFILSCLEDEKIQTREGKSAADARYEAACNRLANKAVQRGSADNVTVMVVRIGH
inactive: erlotinib -0.042 | [1] -0.01 | [2] -0.007 | [3] 0.027 | [4] -0.021 | [5] -0.005 | [6] 0.015 | [7] -0.022 | [8] -0.043 | IRAK-1-4 Inhibitor I 0.004

GSE1 (UniProt Q14687)
inactive: erlotinib 0.012 | [1] -0.022 | [2] 0.025 | [3] 0.003 | [4] -0.001 | [5] -0.013 | [6] -0.048 | [7] -0.032 | [8] -0.018 | IRAK-1-4 Inhibitor I -0.011

KEAP1 (UniProt Q14145)
inactive: erlotinib 0.048 | [1] 0.006 | [2] 0.018 | [3] -0.005 | [4] 0.014 | [5] 0.015 | [6] -0.006 | [7] 0.038 | [8] 0.018 | IRAK-1-4 Inhibitor I -0.006

HMGB2 (UniProt P26583)
inactive: erlotinib -0.007 | [1] 0.039 | [2] 0.007 | [3] 0.008 | [4] -0.017 | [5] 0.046 | [6] 0.013 | [7] 0.014 | [8] -0.008 | IRAK-1-4 Inhibitor I -0.026

HMGN5 (UniProt P82970)
Sequence of UniProt P82970 (P82970 whole entry, looked up): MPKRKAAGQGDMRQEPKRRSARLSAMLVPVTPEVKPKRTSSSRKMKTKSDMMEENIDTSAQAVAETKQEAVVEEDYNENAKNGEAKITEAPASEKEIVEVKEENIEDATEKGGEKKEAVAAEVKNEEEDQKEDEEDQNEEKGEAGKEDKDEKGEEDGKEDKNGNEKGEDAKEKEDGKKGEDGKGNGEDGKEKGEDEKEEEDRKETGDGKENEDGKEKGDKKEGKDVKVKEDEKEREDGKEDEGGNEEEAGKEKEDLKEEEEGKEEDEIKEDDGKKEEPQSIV
inactive: erlotinib 0.013 | [1] -0.122 | [2] 0.052 | [3] 0.021 | [4] -0.002 | [5] -0.013 | [6] 0.024 | [7] 0.067 | [8] 0.024 | IRAK-1-4 Inhibitor I 0.007

HNRNPM (UniProt P52272)
inactive: erlotinib -0.015 | [1] -0.046 | [2] 0.004 | [3] -0.022 | [4] 0.051 | [5] -0.036 | [6] -0.039 | [7] -0.022 | [8] -0.003 | IRAK-1-4 Inhibitor I 0.005

GSTZ1 (UniProt G3V4T6)
inactive: erlotinib 0.018 | [1] -0.034 | [2] 0.032 | [3] -0.003 | [4] 0.02 | [5] -0.043 | [6] 0.026 | [7] 0.017 | [8] 0.064 | IRAK-1-4 Inhibitor I 0.016

HDAC6 (UniProt Q9UBN7)
inactive: erlotinib -0.025 | [1] -0.002 | [2] -0.025 | [3] -0.006 | [4] -0.014 | [5] -0.042 | [6] -0.034 | [7] -0.001 | [8] -0.023 | IRAK-1-4 Inhibitor I 0.008

HAUS3 (UniProt Q68CZ6)
inactive: erlotinib 0.022 | [1] 0.01 | [2] -0.033 | [3] 0.016 | [4] -0.028 | [5] 0.004 | [6] -0.06 | [7] -0.045 | [8] 0.019 | IRAK-1-4 Inhibitor I 0.025

GRK6 isoform 2 (UniProt P43250)
Sequence of UniProt P43250 (P43250 whole entry, looked up): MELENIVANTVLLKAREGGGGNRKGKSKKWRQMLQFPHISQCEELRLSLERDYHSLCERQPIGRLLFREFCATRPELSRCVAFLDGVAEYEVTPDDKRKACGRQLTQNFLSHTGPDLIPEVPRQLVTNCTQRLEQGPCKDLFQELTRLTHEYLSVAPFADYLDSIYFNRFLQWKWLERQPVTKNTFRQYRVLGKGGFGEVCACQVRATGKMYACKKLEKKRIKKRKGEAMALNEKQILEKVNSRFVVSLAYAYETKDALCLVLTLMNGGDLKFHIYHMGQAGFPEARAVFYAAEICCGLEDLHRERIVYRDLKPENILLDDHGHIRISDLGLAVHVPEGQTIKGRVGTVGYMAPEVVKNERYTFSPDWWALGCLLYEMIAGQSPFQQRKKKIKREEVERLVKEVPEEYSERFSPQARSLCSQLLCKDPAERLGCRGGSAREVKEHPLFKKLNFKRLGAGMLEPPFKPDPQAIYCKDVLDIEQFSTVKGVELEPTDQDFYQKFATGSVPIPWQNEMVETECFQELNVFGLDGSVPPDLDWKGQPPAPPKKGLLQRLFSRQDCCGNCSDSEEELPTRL
inactive: erlotinib -0.014 | [1] -0.126 | [2] 0.015 | [3] -0.009 | [4] -0.046 | [5] -0.063 | [6] 0.284 | [7] -0.161 | [8] 0.108 | IRAK-1-4 Inhibitor I 0.053

HNRNPUL2 (UniProt Q1KMD3)
Sequence of UniProt Q1KMD3 (Q1KMD3 whole entry, looked up): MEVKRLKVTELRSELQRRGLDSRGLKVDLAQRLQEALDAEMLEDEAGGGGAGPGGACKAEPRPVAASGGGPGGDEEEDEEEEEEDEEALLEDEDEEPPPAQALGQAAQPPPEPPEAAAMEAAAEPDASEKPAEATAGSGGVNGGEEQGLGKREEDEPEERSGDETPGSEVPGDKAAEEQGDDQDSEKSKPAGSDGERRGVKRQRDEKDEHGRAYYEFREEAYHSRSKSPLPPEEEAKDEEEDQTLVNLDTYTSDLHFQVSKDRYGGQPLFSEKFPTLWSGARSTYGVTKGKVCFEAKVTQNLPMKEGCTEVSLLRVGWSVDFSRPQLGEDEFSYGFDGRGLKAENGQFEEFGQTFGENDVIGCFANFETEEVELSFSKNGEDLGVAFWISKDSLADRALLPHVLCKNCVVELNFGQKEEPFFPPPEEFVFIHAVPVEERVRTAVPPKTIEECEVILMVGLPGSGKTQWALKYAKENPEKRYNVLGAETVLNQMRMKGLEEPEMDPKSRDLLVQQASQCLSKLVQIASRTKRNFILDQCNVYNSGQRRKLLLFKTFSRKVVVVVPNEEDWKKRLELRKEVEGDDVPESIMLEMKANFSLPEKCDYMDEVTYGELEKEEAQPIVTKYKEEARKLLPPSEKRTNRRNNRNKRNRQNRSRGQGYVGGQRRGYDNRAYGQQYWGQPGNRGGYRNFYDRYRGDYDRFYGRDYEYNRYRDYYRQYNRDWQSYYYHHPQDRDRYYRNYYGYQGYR
inactive: erlotinib -0.006 | [1] -0.002 | [2] 0.02 | [3] -0.004 | [4] -0.035 | [5] -0.006 | [6] -0.014 | [7] -0.001 | [8] -0.022 | IRAK-1-4 Inhibitor I -0.003

KHDRBS1 (UniProt Q07666)
inactive: erlotinib -0.013 | [1] 0.001 | [2] -0.035 | [3] 0.009 | [4] -0.038 | [5] 0.006 | [6] -0.016 | [7] 0.026 | [8] 0.037 | IRAK-1-4 Inhibitor I -0.013

HNRNPAB isoform 3 (UniProt Q99729)
Sequence of UniProt Q99729 (Q99729 whole entry, looked up): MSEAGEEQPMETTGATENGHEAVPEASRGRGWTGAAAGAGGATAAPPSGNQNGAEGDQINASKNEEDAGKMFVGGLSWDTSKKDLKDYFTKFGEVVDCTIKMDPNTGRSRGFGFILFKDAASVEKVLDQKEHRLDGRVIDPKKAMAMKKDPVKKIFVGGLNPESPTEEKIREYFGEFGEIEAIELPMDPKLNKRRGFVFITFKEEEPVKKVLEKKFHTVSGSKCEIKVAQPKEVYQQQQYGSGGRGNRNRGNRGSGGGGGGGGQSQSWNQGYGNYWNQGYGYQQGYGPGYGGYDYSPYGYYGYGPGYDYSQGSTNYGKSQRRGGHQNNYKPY
inactive: erlotinib -0.032 | [1] -0.214 | [2] 0.017 | [3] -0.007 | [4] 0.002 | [5] -0.001 | [6] -0.012 | [7] 0.003 | [8] 0 | IRAK-1-4 Inhibitor I 0.009

HNRNPUL1 (UniProt Q9BUJ2)
inactive: erlotinib -0.039 | [1] 0.011 | [2] 0.002 | [3] -0.016 | [4] -0.023 | [5] -0.045 | [6] 0.03 | [7] 0.01 | [8] -0.02 | IRAK-1-4 Inhibitor I -0.032

GTF2H4 (UniProt Q92759)
inactive: erlotinib -0.013 | [1] -0.049 | [2] -0.013 | [3] 0.037 | [4] -0.059 | [5] -0.001 | [6] 0.141 | [7] 0.056 | [8] -0.004 | IRAK-1-4 Inhibitor I -0.044

HERC2 (UniProt O95714)
inactive: erlotinib 0.014 | [1] 0.174 | [2] 0.115 | [3] 0.007 | [4] 0.01 | [5] 0.042 | [6] -0.061 | [7] -0.016 | [8] -0.001 | IRAK-1-4 Inhibitor I -0.033

IMPDH1 isoform 6 (UniProt P20839)
Sequence of UniProt P20839 (P20839 whole entry, looked up): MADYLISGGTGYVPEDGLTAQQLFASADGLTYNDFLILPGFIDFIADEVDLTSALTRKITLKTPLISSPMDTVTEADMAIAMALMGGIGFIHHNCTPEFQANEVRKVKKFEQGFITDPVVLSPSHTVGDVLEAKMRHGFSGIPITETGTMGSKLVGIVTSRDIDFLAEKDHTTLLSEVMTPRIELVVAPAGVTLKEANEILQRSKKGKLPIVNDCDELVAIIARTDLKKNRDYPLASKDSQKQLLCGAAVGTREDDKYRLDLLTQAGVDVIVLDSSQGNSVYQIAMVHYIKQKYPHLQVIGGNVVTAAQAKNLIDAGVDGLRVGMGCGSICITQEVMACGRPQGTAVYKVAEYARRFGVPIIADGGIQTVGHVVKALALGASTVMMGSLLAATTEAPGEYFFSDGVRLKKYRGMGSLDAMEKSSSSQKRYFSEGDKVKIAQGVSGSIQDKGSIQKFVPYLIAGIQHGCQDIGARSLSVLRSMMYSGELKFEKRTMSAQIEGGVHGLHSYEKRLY
inactive: erlotinib 0.018 | [1] 0.036 | [2] -0.031 | [3] 0.009 | [4] -0.001 | [5] -0.001 | [6] 0.017 | [7] 0.028 | [8] 0.032 | IRAK-1-4 Inhibitor I 0.003

GNB1 (UniProt P62873)
inactive: erlotinib 0.053 | [1] 0.018 | [2] 0.082 | [3] -0.019 | [4] -0.015 | [5] -0.022 | [6] 0.023 | [7] -0.017 | [8] -0.031 | IRAK-1-4 Inhibitor I 0.012

GMIP (UniProt Q9P107)
inactive: erlotinib 0.014 | [1] 0.019 | [2] -0.02 | [3] -0.029 | [4] 0.009 | [5] 0.068 | [6] 0.03 | [7] -0.063 | [8] 0.019 | IRAK-1-4 Inhibitor I 0.025

HNRNPDL (UniProt O14979)
Sequence of UniProt O14979 (O14979 whole entry, looked up): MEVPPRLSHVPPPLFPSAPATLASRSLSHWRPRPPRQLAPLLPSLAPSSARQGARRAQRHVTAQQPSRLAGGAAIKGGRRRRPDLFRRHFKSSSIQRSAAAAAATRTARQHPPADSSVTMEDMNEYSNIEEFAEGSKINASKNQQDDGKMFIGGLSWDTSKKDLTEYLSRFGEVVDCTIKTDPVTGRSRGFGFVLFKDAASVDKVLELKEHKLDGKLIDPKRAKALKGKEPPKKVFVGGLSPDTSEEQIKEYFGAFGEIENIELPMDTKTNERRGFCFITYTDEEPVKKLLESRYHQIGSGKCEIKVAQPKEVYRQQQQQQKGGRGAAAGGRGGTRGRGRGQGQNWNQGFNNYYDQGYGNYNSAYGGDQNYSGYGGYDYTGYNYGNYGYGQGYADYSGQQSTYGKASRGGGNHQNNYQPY
inactive: erlotinib -0.013 | [1] 0.026 | [2] 0.009 | [3] -0.008 | [4] 0.024 | [5] 0.038 | [6] 0.008 | [7] 0.006 | [8] 0.014 | IRAK-1-4 Inhibitor I -0.008

HADH isoform 2 (UniProt Q16836)
inactive: erlotinib -0.052 | [1] 0.065 | [2] 0.023 | [3] 0.08 | [4] -0.03 | [5] 0.003 | [6] -0.015 | [7] -0.015 | [8] -0.028 | IRAK-1-4 Inhibitor I 0.008

GUSB (UniProt P08236)
inactive: erlotinib -0.053 | [1] -0.043 | [2] 0.135 | [3] -0.072 | [4] -0.041 | [5] -0.058 | [6] -0.072 | [7] -0.003 | [8] 0.055 | IRAK-1-4 Inhibitor I 0.066

HTT (UniProt P42858)
inactive: erlotinib 0.018 | [1] -0.051 | [2] -0.067 | [3] 0.037 | [4] 0.032 | [5] -0.041 | [6] -0.138 | [7] -0.04 | [8] -0.05 | IRAK-1-4 Inhibitor I -0.027

IMMT (UniProt Q16891)
Sequence of UniProt Q16891 (Q16891 whole entry, looked up): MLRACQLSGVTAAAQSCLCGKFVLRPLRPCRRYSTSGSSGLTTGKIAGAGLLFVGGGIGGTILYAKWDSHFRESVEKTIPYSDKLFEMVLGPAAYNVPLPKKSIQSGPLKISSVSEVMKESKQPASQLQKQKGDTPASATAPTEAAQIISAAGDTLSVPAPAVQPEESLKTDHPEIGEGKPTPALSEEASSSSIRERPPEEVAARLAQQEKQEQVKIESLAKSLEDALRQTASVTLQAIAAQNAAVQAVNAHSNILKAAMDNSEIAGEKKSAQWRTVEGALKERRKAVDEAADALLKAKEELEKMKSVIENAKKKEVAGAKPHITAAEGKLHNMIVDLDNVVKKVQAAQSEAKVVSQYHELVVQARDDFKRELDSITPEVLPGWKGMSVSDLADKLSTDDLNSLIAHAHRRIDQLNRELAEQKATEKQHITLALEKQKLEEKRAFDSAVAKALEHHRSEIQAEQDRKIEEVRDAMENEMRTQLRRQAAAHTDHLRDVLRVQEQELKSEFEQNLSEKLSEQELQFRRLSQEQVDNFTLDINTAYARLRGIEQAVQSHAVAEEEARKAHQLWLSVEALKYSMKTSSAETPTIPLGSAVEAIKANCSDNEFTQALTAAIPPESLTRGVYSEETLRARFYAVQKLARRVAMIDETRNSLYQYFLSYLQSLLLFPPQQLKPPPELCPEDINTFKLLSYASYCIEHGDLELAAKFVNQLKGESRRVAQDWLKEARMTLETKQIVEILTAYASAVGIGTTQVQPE
inactive: erlotinib 0.008 | [1] 0.058 | [2] -0.176 | [3] 0.035 | [4] 0.024 | [5] -0.001 | [6] -0.031 | [7] 0.016 | [8] -0.026 | IRAK-1-4 Inhibitor I -0.007

ICAM2 (UniProt P13598)
Sequence of UniProt P13598 (P13598 whole entry, looked up): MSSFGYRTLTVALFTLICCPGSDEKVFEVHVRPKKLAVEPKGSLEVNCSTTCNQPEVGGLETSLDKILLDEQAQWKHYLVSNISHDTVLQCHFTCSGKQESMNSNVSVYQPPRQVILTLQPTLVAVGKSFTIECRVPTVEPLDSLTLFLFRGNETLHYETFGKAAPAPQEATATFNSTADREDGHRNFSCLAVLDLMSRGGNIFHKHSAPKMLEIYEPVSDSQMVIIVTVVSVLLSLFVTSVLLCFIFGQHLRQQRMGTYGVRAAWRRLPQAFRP
inactive: erlotinib 0.004 | [1] -0.022 | [2] 0.023 | [3] -0.029 | [4] -0.01 | [5] -0.011 | [6] 0.021 | [7] 0.032 | [8] 0.005 | IRAK-1-4 Inhibitor I 0.061

IMMT (UniProt C9J406)
inactive: erlotinib 0.077 | [1] 0.041 | [2] -0.028 | [3] 0.001 | [4] 0.043 | [5] 0.028 | [6] -0.032 | [7] -0.222 | [8] 0.325 | IRAK-1-4 Inhibitor I -0.016
